According to ChEMBL document CHEMBL3988442, “University of Dundee, Small-Polar-MMV Screening Library” (2021):
In all, about 48,000 compounds went through this assay and about 13,000 (27%) showed an effect of 50% or more. The list shows a part of the results.

These molecules were tested on Wolbachia pipientis (assay: Anti-Wolbachia Cell-Based Screen). Details: 5 µM.
Type: functional
Parameters: scale not given: in the data most compounds retested in dose-response had high values

SMILES	Percent Effect [%]
CCCc1nc(N2CCCC3(CCNC3)C2)c2cnn(C)c2n1 (stereo not given)	-0.0368
COc1ccc(F)cc1C(=O)C1CCCN(Cc2ccc(C)s2)C1 (stereo not given)	-15.99
CC(C)N1CCO[C@H]2CN(Cc3cc[nH]n3)C[C@H]21.O=C(O)C(F)(F)F.O=C(O)C(F)(F)F	92.97
O=C(CN1CCN(C(=O)Cc2ccc3c(c2)OCCO3)CC1)NC1CC1	5.479
Cc1cccc(-c2ncc(CNC(C)Cc3ccncc3)cn2)c1 (stereo not given)	-2.738
O=C(O)C(F)(F)F.O=C(O)C(F)(F)F.O=C(O)C(F)(F)F.c1ccc(CO[C@@H]2CN(Cc3cccnc3)[C@@H]3COC[C@@H]32)nc1	110.7
O=C(O)C(F)(F)F.O=C(O)C(F)(F)F.c1cnc(N2CCC3(COCCN(CC4CC4)C3)C2)nc1 (stereo not given)	-6.749
Cc1nc(CC(=O)N2CCCC(N(C)Cc3ccccc3)C2)cs1 (stereo not given)	124
CC[C@H]1CN2CC[C@H]1C[C@@H]2CNC(=O)Nc1ccc(Br)cc1	-5.559
COCCN1CCC12CCN(c1ncccn1)C2.O=C(O)C(F)(F)F (stereo not given)	-0.9151
c1c[nH]c2nc(C3CCCNC3)nc-2c1 (stereo not given)	109
O=C(C1CC1)N1CCN2C[C@H](c3ccccc3)[C@@H](CO)[C@H]2C1	105.4
O=C(C1CCCC1)N1CCC2(CC1)OCCO2	-31.13
CCO[C@@H]1CC[C@H]2[C@H]1OCCN2Cc1ccoc1.O=C(O)C(F)(F)F	96.95
Cc1ccccc1CC(=O)N1C[C@@H](O)[C@H](N2CCC(F)(F)CC2)C1	138.7
c1ccc(CN2CC[C@H]3CO[C@H](CNc4ncccn4)[C@H]3C2)nc1	-4.696
CN(C)C(=O)CN1CCN(C(=O)Cc2csc(-c3ncccn3)n2)CC1	-5.623
O=S1(=O)C[C@@H]2[C@H](C1)N(Cc1ccoc1)CCN2Cc1ccncc1	-1.69
CN(C)CCNC(=O)[C@H]1C[C@H]2CN(c3ncccn3)C[C@H]2N1C.O=C(O)C(F)(F)F.O=C(O)C(F)(F)F.O=C(O)C(F)(F)F	-2.268
CC(C)[C@@H]1CN(C(=O)C2(c3ccccc3)CCN(C)CC2)C[C@H]1C(=O)O	1.772
CC(C)NC(=O)c1ccc2c(c1)C1(CCN(C)CC1)C(=O)N2.O=C(O)C(F)(F)F	109.7
Cl.Cl.c1cncc(COC[C@@H]2CCC[C@@]23CNCCO3)c1	86.08
Cc1noc(C)c1CN1C[C@H](OCC(=O)N(C)C)[C@H]2COC[C@H]21.O=C(O)C(F)(F)F	-5.936
Cn1ccc(CN2CCCC23CCNCC3)n1	-9.611
COc1cc(OC)cc(C2SCC(=O)Nc3ccsc32)c1 (stereo not given)	-4.704
CC(C)CN1CCCC2(CCN(c3ccccn3)C2)C1.O=C(O)C(F)(F)F (stereo not given)	0.9995
CC1CCN(CC(=O)N(Cc2ccccc2)Cc2nccs2)C1=O (stereo not given)	108.7

SMILES	Percent Effect [%]
Cc1ncsc1CN1C[C@@H]2CCCO[C@@H]2[C@H](Nc2ccccn2)C1.O=C(O)C(F)(F)F.O=C(O)C(F)(F)F	103.9
Cc1ccc(CN2CC[C@H]3[C@H]2CC(=O)N3c2cccnc2)o1.O=C(O)C(F)(F)F.O=C(O)C(F)(F)F	1.465
CS(=O)(=O)c1ccc(CC(=O)N2CCN3CCNC(=O)C3C2)cc1 (stereo not given)	-12.31
COC(=O)NCC1CCC2(CCNCC2)O1.Cl (stereo not given)	-32.05
Cc1cnc(N2CCOC3(CCCN(C)C3)C2)nc1.O=C(O)C(F)(F)F (stereo not given)	-2.261
Nc1ncccc1CN1C[C@@H]2CC[C@H](C1)N(CC1CC1)C2=O	7.202
O=C(O)C(F)(F)F.O=C(O)C(F)(F)F.O=C1N(c2ccsc2)CCC12CCCN(Cc1cccnc1)C2 (stereo not given)	4.008
CC(C)N1CCC(N(C)c2ccnc(N(C)C)n2)CC1	15.64
CC(Cn1cccn1)NCCS(=O)(=O)c1ccccc1 (stereo not given)	-1.056
Cl.NC(CC1CCCCC1)c1ccccc1 (stereo not given)	-2.613
O=C(Cc1ccc(O)c(F)c1)N1CCN(CC2CC2)[C@@H]2CS(=O)(=O)C[C@@H]21	-17.2
CNC(=O)[C@H]1C[C@H]2OCC[C@H]2N(CC2CC2)C1.O=C(O)C(F)(F)F	-3.474
COc1ccc(F)cc1C(=O)C1CCCN(Cc2cnc(C)s2)C1 (stereo not given)	-11.09
Fc1ccc(CN2CCO[C@H]3[C@H](Oc4ccccn4)CC[C@@H]32)cc1.O=C(O)C(F)(F)F.O=C(O)C(F)(F)F	-5.975
COCCN1CCOCC2(C1)CN(C(=O)c1conc1C)CCO2.O=C(O)C(F)(F)F (stereo not given)	91.15
O=C1CO[C@H]2CN(C3CCOCC3)C[C@H]2N1Cc1ccncc1	-21.59
Cc1n[nH]c2c1C(c1ccc3c(c1)OCO3)SCC(=O)N2 (stereo not given)	118.8
O=C(Nc1cccnc1)[C@H]1C[C@@H]2CCN(Cc3nccs3)C[C@@H]2O1.O=C(O)C(F)(F)F.O=C(O)C(F)(F)F	21.14
O=C(NCc1ccccn1)[C@@H]1COC[C@H]2CNC[C@H]21	-0.4259
Cn1cc(CN2C[C@H]3CCC[C@@]3(COc3ccccn3)C2)cn1.O=C(O)C(F)(F)F.O=C(O)C(F)(F)F	101.4
CCS(=O)(=O)N1CCN(CC2CC2)c2ncccc2C1	115
COc1cc(C2SCC(=O)Nc3ccsc32)cc(OC)c1OC (stereo not given)	-0.744
Cc1c(CN2CCCC(C(=O)c3ccc(C(C)(C)C)cc3)C2)cnn1C (stereo not given)	35.11
O=C(NCC1CC1)C1CCC2(CCNCC2)C1 (stereo not given)	-14.8
Cc1cccc(CN2CC[C@@H]3[C@@H]2CCN3C(=O)c2ccno2)n1.O=C(O)C(F)(F)F.O=C(O)C(F)(F)F	-0.9424
O=C(C[C@@H]1COC[C@H]2CN(C3CCC3)C[C@@H]12)NCc1cccnc1.O=C(O)C(F)(F)F.O=C(O)C(F)(F)F	108.6
CC[C@H]1CN2CC[C@H]1C[C@@H]2CNCc1ccc(OC)cc1	-6.876

SMILES	Percent Effect [%]
COc1cccc2c(=O)n(C3CCCNC3)cnc12 (stereo not given)	-0.6392
CCN1CCN(C)C2(CCN(Cc3cccc(C)n3)CC2)C1=O.O=C(O)C(F)(F)F.O=C(O)C(F)(F)F	-10.53
O=C(O)C(F)(F)F.O=C(O)C(F)(F)F.O=C(O)C(F)(F)F.c1cc(CN2CCN3C[C@H](Oc4cncnc4)C[C@H]3C2)ccn1	106.9
c1cc(CN2CCO[C@@H]3CNC[C@@H]32)co1	-20.72
FC(F)CN1CCOC(Cn2cccn2)C1 (stereo not given)	120.3
NCC1(c2cccc(C(F)(F)F)c2)CC1	-45.72
Cc1cccc(CN2C[C@@H]3CCCO[C@@H]3[C@H](NS(C)(=O)=O)C2)n1	6.966
COCC(C)NC(=O)c1cn(C(C)(C)C)c2ncccc12 (stereo not given)	0.2413
CN(c1ncccc1C#N)C1CCN(CCc2ccncc2)CC1	-9.489
CN(C)c1cc(C2CCCNC2)ccn1.Cl.Cl (stereo not given)	113.5
O=C(c1c[nH]c(=O)c(Cl)c1)N1C[C@@H]2CC[C@H](C1)N(CC1CCC1)C2	97.45
COc1cc(CNCC(O)c2ccc(C)cc2)cc2c1OCCO2.Cl (stereo not given)	4.109
COCCNC(=O)[C@@]12CCO[C@@H]1CCN(Cc1c(C)noc1C)C2.O=C(O)C(F)(F)F	-6.3
CN(CCc1ccccc1)Cc1nc2c(cnn2C)c(=O)[nH]1	101
CO[C@H]1CCN(Cc2cccs2)[C@@H]2CN(Cc3ccncc3)C[C@H]12.O=C(O)C(F)(F)F.O=C(O)C(F)(F)F.O=C(O)C(F)(F)F	110
Cc1cccc(CN2C(=O)CCC23CCNCC3)n1.O=C(O)C(F)(F)F.O=C(O)C(F)(F)F	115.6
CCCS(=O)(=O)N1CCN(CCOC)c2nc(C)ccc2C1.O=C(O)C(F)(F)F	12.9
Cc1nocc1C(=O)N1CCOC2(COCCN(C(C)C)C2)C1.O=C(O)C(F)(F)F (stereo not given)	91.68
Fc1cnc(N2CCCC3(CCN(Cc4ccsc4)C3)C2)nc1.O=C(O)C(F)(F)F.O=C(O)C(F)(F)F (stereo not given)	-8.586
Cc1cc(C)nc(C2CCCNC2)n1.Cl.Cl (stereo not given)	131.4
O=C(N[C@H]1COC[C@@H]1N1CCCC1)c1c[nH]nc1C1CCCCC1	3.503
CNCc1cn(C[C@H]2C[C@@H]3CCN2C[C@@H]3C(=O)NC2CCCCC2)nn1	-0.1027
COc1c(CNCCc2c[nH]c3ccccc23)c(C(C)C)nn1C	95.04
O=C(O)C(F)(F)F.O=C(O)C(F)(F)F.c1ccc(OCC2C[C@@H]3[C@@H](C2)OCCN3CC2CCOCC2)nc1 (stereo not given in full)	96.17
CC(C)c1nccc([C@H]2C[C@@H]3CCN(Cc4ccco4)C[C@H]3O2)n1	-3.761
CC(C)(C)c1cc(=O)[nH]c(C2(N)CCCC2)n1	3.211
